The source made the active and inactive calls. Rule for the calls: active = hit-call score of the fitted dose curve at least 0.9, where 1 is the maximum; inactive = score below 0.9.
Columns and labels:
Conditions in all cases: mRNA level, 48 h; actives raise or lower the signal
[1] = read-out: Intercellular Adhesion Molecule 1 (ICAM1), ICAM1 (gene 3383); assay: LTEA_HepaRG_ICAM1: Life Technologies and Expression Analysis (LTEA) Assay for Intercellular Adhesion Molecule 1 (ICAM1) using HepaRG (AID 2283507)
How it was run: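 Using the human liver line HepaRG, compounds are tested in duplicate over 48 h at concentrations up to 100 uM. Expression is determined by TaqMan qRT-PCR, normalized to endogenous controls, and analysed relative to 0.5% DMSO vehicle.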

[2] = read-out: Insulin-like growth factor-binding protein 1 (IGFBP1), IGFBP1 (gene 3484); assay: LTEA_HepaRG_IGFBP1: Life Technologies and Expression Analysis (LTEA) Assay for Insulin-like growth factor-binding protein 1 (IGFBP1) using HepaRG (AID 2283508)
How it was run: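 HepaRG, 48 h, 8 conc. (max 100 uM, half-log), duplicates, 0.5% DMSO. Readout: TaqMan qRT-PCR, ACTB/GAPDH/POLR2A normalisation. Fit: bidirectional vs DMSO.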

[3] = read-out: Interleukin 6 (IL6), IL6 (gene 3569); assay: LTEA_HepaRG_IL6: Life Technologies and Expression Analysis (LTEA) Assay for Interleukin 6 (IL6) using HepaRG (AID 2283509)
How it was run: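 HepaRG, ~100,000 cells/well, 48 h pre-culture; serum-free induction medium; cmpd 8-pt half-log from 100 uM, 0.5% DMSO, duplicate, 48 h. Lysis in RLT, TaqMan qRT-PCR; gain or loss vs DMSO.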

[4] = read-out: Potassium channel subfamily K member 1 (KCNK1), KCNK1 (gene 3775); assay: LTEA_HepaRG_KCNK1: Life Technologies and Expression Analysis (LTEA) Assay for Potassium channel subfamily K member 1 (KCNK1) using HepaRG (AID 2283511)
How it was run: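 Gain or loss of KCNK1 mRNA is the read-out, quantified by qRT-PCR against three housekeeping genes after 48 h chemical treatment of human HepaRG liver cells. Concentrations ran from 100 uM downward in half-log steps, vehicle 0.5% DMSO.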

[5] = read-out: Keratin 19 (KRT19), KRT19 (gene 3880); assay: LTEA_HepaRG_KRT19: Life Technologies and Expression Analysis (LTEA) Assay for Keratin 19 (KRT19) using HepaRG (AID 2283512)
How it was run: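 Readout is qRT-PCR of KRT19 mRNA, normalized to ACTB, GAPDH and POLR2A, from HepaRG cells treated 48 h with eight-point half-log dilutions topping at 100 uM. Activity in either direction is scored relative to 0.5% DMSO vehicle.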

[6] = read-out: JUN Transcription Factor, JUN (gene 3725); assay: LTEA_HepaRG_JUN: Life Technologies and Expression Analysis (LTEA) Assay for JUN Transcription Factor using HepaRG (AID 2283513)
How it was run: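 Human HepaRG liver cells receive test chemicals in 0.5% DMSO for 48 h across an eight-point range topping at 100 uM. Expression changes in JUN are scored in both directions against the DMSO vehicle.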

[7] = read-out: Lipase C (LIPC), LIPC (gene 3990); assay: LTEA_HepaRG_LIPC: Life Technologies and Expression Analysis (LTEA) Assay for Lipase C (LIPC) using HepaRG (AID 2283514)
How it was run: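 Read-out is LIPC transcript level by TaqMan qRT-PCR, normalized to three housekeeping genes, after 48 h chemical treatment of human HepaRG liver cells. Curves span eight concentrations topping at 100 uM; activity in either direction scored relative to 0.5% DMSO.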

[8] = read-out: MicroRNA 122 (MIR122), gene 406906; assay: LTEA_HepaRG_MIR122: Life Technologies and Expression Analysis (LTEA) Assay for MicroRNA 122 (MIR122) using HepaRG (AID 2283516); note: the transcript read is the microRNA miR-122
How it was run: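 HepaRG, 48 h exposure, 8-pt half-log from 100 uM, 0.5% DMSO; TaqMan qRT-PCR; bidirectional fit vs DMSO.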

[9] = read-out: matrix metalloproteinase-10 (MMP10), MMP10 (gene 4319); assay: LTEA_HepaRG_MMP10: Life Technologies and Expression Analysis (LTEA) Assay for matrix metalloproteinase-10 (MMP10) using HepaRG (AID 2283517)
How it was run: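 Gain or loss of MMP10 mRNA is fitted relative to the 0.5% DMSO vehicle. The human hepatic line HepaRG receives a 48-hour serum-free exposure, in duplicate, with a maximum concentration of 100 uM.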

[10] = read-out: matrix metalloproteinase-3 (MMP3), MMP3 (gene 4314); assay: LTEA_HepaRG_MMP3: Life Technologies and Expression Analysis (LTEA) Assay for matrix metalloproteinase-3 (MMP3) using HepaRG (AID 2283519)
How it was run: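 HepaRG, human; 48 h dosing, 8 conc. (max 100 uM, half-log), duplicate, 0.5% DMSO. Readout: MMP3 transcript by Fluidigm TaqMan qRT-PCR, ACTB/GAPDH/POLR2A-normalised. Gain or loss fitted vs DMSO.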

[11] = read-out: Nuclear factor NF-kappa-B p105 subunit (Homo sapiens) (UniProt P19838); assay: LTEA_HepaRG_NFKB1: Life Technologies and Expression Analysis (LTEA) Assay for Nuclear Factor Kappa B Subunit 1 (NFKB1) using HepaRG (AID 2283521);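 note: differentiated human HepaRG liver cells in serum-free induction medium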
How it was run: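 NFKB1 transcript was measured by TaqMan qRT-PCR on Fluidigm arrays, normalised to three housekeeping genes and fitted in both directions against 0.5% DMSO. HepaRG cells were dosed in duplicate for 48 h in serum-free induction medium, eight half-log steps from 100 uM.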

[12] = read-out: Protein phosphatase 2A (PPP2R4), PTPA (gene 5524); assay: LTEA_HepaRG_PPP2R4: Life Technologies and Expression Analysis (LTEA) Assay for Protein phosphatase 2A (PPP2R4) using HepaRG (AID 2283522)
How it was run: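 Gene-expression endpoint in HepaRG hepatic cells: 48 h treatment across eight half-log concentrations up to 100 uM in 0.5% DMSO. PPP2R4 mRNA by qRT-PCR, normalized to three endogenous control genes.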

[13] = read-out: Phosphatase and tensin (PTEN), PTEN (gene 5728); assay: LTEA_HepaRG_PTEN: Life Technologies and Expression Analysis (LTEA) Assay for Phosphatase and tensin (PTEN) using HepaRG (AID 2283523)
How it was run: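 Read-out is PTEN transcript level by multiplexed TaqMan qRT-PCR after 48 h chemical treatment of human HepaRG cultures in serum-free induction medium. Concentrations spanned 100 uM downward in half-log steps, 0.5% DMSO throughout; activity fitted in both directions against vehicle.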

[14] = read-out: solute carrier (SLC22A1), SLC22A1 (gene 6580); assay: LTEA_HepaRG_SLC22A1: Life Technologies and Expression Analysis (LTEA) Assay for solute carrier (SLC22A1) using HepaRG (AID 2283524)
How it was run: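 HepaRG (human liver line), 48 h dosing in serum-free induction medium; 8 conc., half-log down from 100 uM, 0.5% DMSO vehicle, duplicates. Endpoint: SLC22A1 mRNA, qRT-PCR, housekeeping-normalized; gain/loss fit vs DMSO.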

[15] = read-out: Pyruvate Dehydrogenase Kinase 4 (PDK4), PDK4 (gene 5166); assay: LTEA_HepaRG_PDK4: Life Technologies and Expression Analysis (LTEA) Assay for Pyruvate Dehydrogenase Kinase 4 (PDK4) using HepaRG (AID 2283525)
How it was run: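 In this multiplexed human HepaRG expression assay, cells are treated 48 h with test chemicals across an eight-point range starting at 100 uM. PDK4 mRNA changes, normalized to ACTB/GAPDH/POLR2A, are fitted in both directions relative to vehicle.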

[16] = read-out: NAD(P)H dehydrogenase [quinone] 1 (NQO1), NQO1 (gene 1728); assay: LTEA_HepaRG_NQO1: Life Technologies and Expression Analysis (LTEA) Assay for NAD(P)H dehydrogenase [quinone] 1 (NQO1) using HepaRG (AID 2283526)
How it was run: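 Human HepaRG hepatic cells received chemicals for 48 h in serum-free induction medium with 0.5% DMSO, up to 100 uM. Expression was assessed by TaqMan qRT-PCR against housekeeping controls and fitted bidirectionally against DMSO.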

[17] = read-out: Lipoprotein lipase (LPL), LPL (gene 4023); assay: LTEA_HepaRG_LPL: Life Technologies and Expression Analysis (LTEA) Assay for Lipoprotein lipase (LPL) using HepaRG (AID 2283515)
How it was run: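 Read-out is LPL transcript level by qRT-PCR, normalized to three housekeeping genes and fitted bidirectionally against the DMSO control. Human HepaRG cells received chemicals for 48 h at up to 100 uM.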

MYC, MYC (gene 4609) = assay: LTEA_HepaRG_MYC: Life Technologies and Expression Analysis (LTEA) Assay for MYC using HepaRG (AID 2283518)
How it was run: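 Expression changes were scored by TaqMan qRT-PCR with ACTB, GAPDH and POLR2A normalization. Cultures in serum-free induction medium received duplicate 8-point concentration series, highest 100 uM, for 48 h; DMSO (0.5%) served as baseline.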

[18] = read-out: Paternally Expressed 10 (PEG10), PEG10 (gene 23089); assay: LTEA_HepaRG_PEG10: Life Technologies and Expression Analysis (LTEA) Assay for Paternally Expressed 10 (PEG10) using HepaRG (AID 2283520)
How it was run: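 Chemicals tested on HepaRG cells for 48 h, highest concentration 100 uM. PEG10 expression assessed by qRT-PCR relative to DMSO control.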

Measured: outcome

Nuclear factor NF-kappa-B p105 subunit (Homo sapiens), sequence (P19838 whole entry, looked up): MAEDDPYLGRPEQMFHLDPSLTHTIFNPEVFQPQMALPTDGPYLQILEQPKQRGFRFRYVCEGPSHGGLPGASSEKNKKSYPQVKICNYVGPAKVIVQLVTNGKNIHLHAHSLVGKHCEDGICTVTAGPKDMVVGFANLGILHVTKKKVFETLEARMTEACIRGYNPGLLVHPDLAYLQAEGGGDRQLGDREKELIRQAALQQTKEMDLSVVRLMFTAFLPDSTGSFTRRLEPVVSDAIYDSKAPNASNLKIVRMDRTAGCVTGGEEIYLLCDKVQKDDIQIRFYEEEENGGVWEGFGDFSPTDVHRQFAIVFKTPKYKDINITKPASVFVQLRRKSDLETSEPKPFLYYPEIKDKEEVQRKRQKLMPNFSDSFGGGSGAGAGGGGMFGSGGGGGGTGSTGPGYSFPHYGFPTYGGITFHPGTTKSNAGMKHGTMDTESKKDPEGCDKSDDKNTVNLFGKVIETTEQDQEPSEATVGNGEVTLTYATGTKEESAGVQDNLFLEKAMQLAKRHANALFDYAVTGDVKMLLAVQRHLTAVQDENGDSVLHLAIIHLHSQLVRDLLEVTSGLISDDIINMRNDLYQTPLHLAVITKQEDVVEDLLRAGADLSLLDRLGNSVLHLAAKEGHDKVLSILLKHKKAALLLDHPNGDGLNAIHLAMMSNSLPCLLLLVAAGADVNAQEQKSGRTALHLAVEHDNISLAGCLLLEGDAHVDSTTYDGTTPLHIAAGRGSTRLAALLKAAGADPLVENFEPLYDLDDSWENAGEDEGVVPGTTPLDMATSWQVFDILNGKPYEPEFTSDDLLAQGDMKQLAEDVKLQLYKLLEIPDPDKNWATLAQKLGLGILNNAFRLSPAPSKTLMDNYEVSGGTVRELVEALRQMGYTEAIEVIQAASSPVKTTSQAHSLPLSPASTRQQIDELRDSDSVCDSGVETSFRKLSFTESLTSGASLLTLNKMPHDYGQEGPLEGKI

Oc1cccc(O)c1
inactive: [1] | [2] | [3] | [4] | [5] | [6] | [7] | [8] | [9] | [10] | [11] | [12] | [13] | [14] | [15] | [16]

CCCCCCCCCCCCN1CCCC1=O
inactive: [1] | [2] | [3] | [4] | [5] | [7] | [17] | [8] | [9] | MYC, MYC (gene 4609) | [10] | [18] | [11] | [12] | [13] | [14] | [15] | [16]

COc1ccc([N+](=O)[O-])cc1N
inactive: [1] | [2] | [3] | [4] | [5] | [7] | [8] | [9] | [10] | [11] | [12] | [13] | [14] | [15] | [16]

c1ccc2c(c1)Cc1ccccc1-2
inactive: [1] | [2] | [3] | [4] | [5] | [7] | [17] | [8] | [9] | [10] | [11] | [12] | [13] | [14] | [15] | [16]

— PubChem BioAssay (EPA / NIEHS)
